# Assay results: PubChem BioAssay (NCI)
# Several values for one entry are separate records, joined by “and”; a condition that tells them apart may be missing. Identical values can stand only once. Compounds without any hit were thinned out: in the full panel of roughly 83,000, 20% have a hit.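 Activity criterion: percent growth below 10, measured after cells in 96-well plates were exposed to a single compound concentration for 48 hours.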 Unmarked numbers belong to inactive results. Activity calls are given as the source filed them.
# Legend:
# Assay in all cases: NCI-60 one-dose screen, 48 h (100 = growth as untreated, 0 = no growth, -100 = all killed)
# Details in all cases: 10 µM unless noted
# HCT-15 colon = system: HCT-15 colon
# HT29 colon = system: HT29 colon
# SNB-75 CNS = system: SNB-75 CNS
# SNB-19 CNS = system: SNB-19 CNS
# U251 CNS = system: U251 CNS
# PC-3 prostate = system: PC-3 prostate
# SK-MEL-5 melanoma = system: SK-MEL-5 melanoma
# UACC-62 melanoma = system: UACC-62 melanoma
# LOX IMVI melanoma = system: LOX IMVI melanoma
# SK-MEL-28 melanoma = system: SK-MEL-28 melanoma
SMILES,growth (HCT-15 colon),growth (HT29 colon),growth (SNB-75 CNS),growth (SNB-19 CNS),growth (U251 CNS),growth (PC-3 prostate),growth (SK-MEL-5 melanoma),growth (UACC-62 melanoma),growth (LOX IMVI melanoma),growth (SK-MEL-28 melanoma)
O=C1C(c2c[nH]c3ccccc23)=C(c2coc3cc(Br)ccc23)C(=O)N1O,97.2%,103%,65.4%,103%,101%,89.6%,97.2%,84.7%,62.2%,111%
CC(=O)c1c(C)nc(SCC(=O)Nc2ccc(Cl)cc2)n1-c1ccc(Cl)cc1,84.6%,83%,73.1%,93.7%,89.8%,71.8%,81.9%,69.7%,93.1%,104%
CCOC(=O)CCCn1c(-c2ccccc2)cc(-c2ccccc2)c(C#N)c1=O,82.3%,88.1%,71.2%,93.5%,98.7%,63.8%,92.7%,59%,84.7%,88.7%
CC(Sc1ccccc1)C(=O)O (stereo not given),100%,99.3%,91.6%,94.5%,91.1%,103%,106%,94.5%,95.6%,106%
N#CC(Cc1cccc2ccccc12)c1cc2ccccc2[nH]1 (stereo not given),88%,95.7%,88.3%,98.2%,92.3%,74.8%,95.6%,70%,90.9%,102%
C=C(c1ccc(C(=O)O)cc1)c1cc2c(cc1C)C(C)(C)CCC2(C)C,74.7% and 65.1%,93.2% and 62.7%,94.9% and 82.7%,75.2% and 79.6%,84.1% and 62.8%,68.9%,83% and 76.6%,74.3% and 58.7%,80.2% and 81.8%,137% and 72.9%
Nc1nc(Nc2ccc(F)cc2)nn1C(=O)c1cc(Cl)ccc1Cl,69.1%,70.8%,76.7%,65.8%,76.1%,75.6%,87%,60.8%,48.4%,86%
CCN(CC)CC(=O)Nc1ccc2ncnc(Nc3ccc(Oc4cccc(F)c4)c(Cl)c3)c2c1,17.6%,14.4%,66.4%,72.2%,45.2%,44.7%,58.4%,86.9%,-42% (active),81.3%
O=C(Nc1ccc(F)cc1)c1cc2cc(Nc3nc(-c4ccccc4)nc4ccccc34)ccc2oc1=O,112%,98.4%,102%,109%,97.4%,99.4%,105%,102%,93.5%,111%
CC1=CC(C)(C)NC(=S)N1c1ccc(Cl)cc1,96.9% and 88.8%,103%,91.3% and 108%,96.7% and 96.9%,98.7% and 102%,94% and 85.1%,100% and 103%,94.6% and 84.9%,95.2% and 97.7%,101% and 105%
CN(C)C(=O)c1cc2cnc(Nc3ccc(-c4csc5c(=S)cc(N6CCOCC6)oc45)cc3)nc2n1C1CCCC1,7.32% (active),5% (active),-37.4% (active),10.6%,7.08% (active),-4.89% (active),-30.4% (active),-35.8% (active),-39.8% (active),9.77% (active)
CC/C(=C(/c1ccc(O)cc1)c1ccc(OCCN2CCCCCC2)cc1)c1ccc(Cl)cc1,31.5%,14.2%,88.7%,80.2%,50.7%,27.8%,67%,83.2%,67.7%,58.5%
COc1cccc(C2C(C#N)=C(N)Oc3cc(OCCCCCC[P+](c4ccccc4)(c4ccccc4)c4ccccc4)ccc32)c1 (stereo not given),62%,-17.6% (active),-71.3% (active),-65.8% (active),-79.4% (active),-13.1% (active),-97.5% (active),-66.8% (active),-93.8% (active),-77.1% (active)
O=c1ccc2nc(-c3ccccn3)nn(-c3ccccc3)c-2c1,-48% (active),-44.2% (active),98.4%,98.9%,98.3%,89%,36%,72.7%,11.7%,70.7%
CCc1c2c(nc3ccc(OCc4ccc(B5OC(C)(C)C(C)(C)O5)cc4)cc13)-c1cc3c(c(=O)n1C2)COC(=O)[C@]3(O)CC,32.9%,10.2%,5.99% (active),8.91% (active),-8.07% (active),26.9%,-54.8% (active),-40.7% (active),-55.2% (active),32.8%
Cc1[nH]c(C(=O)Nc2nc3ccc(NC(=O)CCN)cc3s2)c(Cl)c1Cl,83.2%,88.9%,81.6%,78.6%,47.1%,65.5%,83.8%,44.4%,19.7%,97.8%
Cn1cc(-c2nc3c(F)cc4[nH]ncc4c3c3c2CCCC3)c(C(F)F)n1,66.6%,68.4%,57.6%,71.2%,80.5%,29%,65.4%,51.9%,62.6%,80.8%
CCCCCCCCCCCCCCCCCCOc1cccc(CC(=O)OCC[N+](CC)(CC)CC)c1,81.3%,64.5%,61.9%,38.3%,37.6%,55.4%,29.8%,63%,56.5%,92.8%
Cc1c(O)c(O)cc2c3c(oc12)CC(c1ccc2c(c1)OCO2)CC3=O (stereo not given),64.5%,94.3%,87.8%,101%,100%,81.1%,82.1%,53.4%,59.7%,105%
N#Cc1ccccc1-c1ccc(Cn2c(-c3cscn3)nc3c(Cl)cccc32)cc1,77.9%,71%,78%,88.5%,79.1%,54.4%,55.3%,75%,65.7%,105%
Cc1c(CC(=O)OCCO)cc(-c2ccc(Cl)cc2)n1-c1ccccc1,94.4%,101%,65.9%,95.3%,91.7%,101%,88.8%,77.7%,94%,109%
COc1c(NC=O)c2c(c([N+](=O)[O-])c1OC)C(=O)OC2,115% and 90.4%,102% and 112%,89.1% and 62.6%,102% and 99.5%,99.9% and 101%,90.7% and 102%,112% and 95.4%,104% and 93.7%,103%,111% and 103%
N#C/C(=C\c1ccccc1Cl)c1cc2ccccc2[nH]1,81.4%,97.7%,83%,93.1%,85.8%,80.5%,85.9%,76.5%,92.4%,99%
COc1cc(/C=C2\CCC/C(=C\c3cc(CN4CCCC4)c(O)c(OC)c3)C2=O)cc(CN2CCCC2)c1O,16.3%,-46.2% (active),20.3%,44.7%,25.3%,31.2%,71.1%,88.6%,9.9% (active),92.2%
N=C(N)SCc1c2ccccc2c(CSC(=N)N)c2ccccc12,93.9%,65.9%,89.5%,111%,61.1%,61.8%,68.9%,72.9%,55.7%,99%
